The text below walks through data of PubChem BioAssay.

What is called inhibition is the relative decrease from the control value, in per cent.

Test [1] in a line: inhibitors of TNFa-induced NFkB p65 translocation, primary screen, imaging, HUVEC, MLSMR starter and 10KST1 sets (AID 438;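 active = inhibition above 20% together with a positive visual image hit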;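 also: compound added about 3h40 before a 20 min TNFalpha stimulation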;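 as to inhibition: signal is the nuclear over cytoplasmic p65 intensity ratio per well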). The conditions noted are these: HUVEC TNFa-induced p65 nuclear translocation; cell count: measured here: nuclei count (cytotoxicity indicator), at 2.08 µM; inhibition: at 2 µM, stronger effect = higher value, 0% TNFa-plus-vehicle, 100% no-TNFa wells.
The nature of test [2]: inhibitors of mutant huntingtin aggregation, primary screen, imaging, exon1htt(103Q)mCFP cells, high-content imaging (AID 483;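 active = visual image review flags a hit and inhibition of aggregation exceeds 20%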;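 also: compound exposure lasted 3 days before fixation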;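 as to nuclei count: percent of the per-plate median nuclei count of sample wells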). The conditions noted are these: exon1htt(103Q)mCFP cell line, aggregate imaging, at 2 µM; inhibition of aggregation: stronger effect = higher value; nuclei count: measured here: cell count, toxicity.
Test [3] can be described thus: inhibitors of E-selectin induction by TNFa, primary screen, imaging, HUVEC, immunofluorescence, MLSMR starter and 10KST1 sets (AID 487;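 active = visually confirmed hit in the image check and inhibition above 20%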;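 as to inhibition: signal is fraction of cell area covered by stained E-selectin grains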;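 as to nuclei count: 100% = median nuclei count of all wells on the same plate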). The settings on record: HUVEC TNFalpha-induced E-selectin immunofluorescence imaging, at 2 µM; inhibition: stronger effect = higher value; nuclei count: measured here: cell number, toxicity.
Test [4] is described as follows: DUSP6 inhibitors restoring Erk phosphorylation by chemical complementation, primary imaging in DUSP6-transfected HeLa (AID 609;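 active = compounds giving at least 50% inhibition in the cell-based MKP-3 phosphatase rescue imaging test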;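 as to inhibition: phospho-Erk level distribution per well compared with pooled transfected vehicle control wells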). The settings on record: HeLa MKP-3 transfected, phospho-Erk imaging KS statistic, at 10 µM, cells stimulated with TPA for 15 min.
In test [5] the target is Dual specificity protein phosphatase 6 (Homo sapiens) (UniProt Q16828). Described as above. The settings on record: HeLa MKP-3 transfected, phospho-Erk imaging KS statistic; at 10 µM; stronger effect = higher value; cells stimulated with TPA for 15 min.
Sequence of Dual specificity protein phosphatase 6 (Homo sapiens) (Q16828 whole entry, looked up): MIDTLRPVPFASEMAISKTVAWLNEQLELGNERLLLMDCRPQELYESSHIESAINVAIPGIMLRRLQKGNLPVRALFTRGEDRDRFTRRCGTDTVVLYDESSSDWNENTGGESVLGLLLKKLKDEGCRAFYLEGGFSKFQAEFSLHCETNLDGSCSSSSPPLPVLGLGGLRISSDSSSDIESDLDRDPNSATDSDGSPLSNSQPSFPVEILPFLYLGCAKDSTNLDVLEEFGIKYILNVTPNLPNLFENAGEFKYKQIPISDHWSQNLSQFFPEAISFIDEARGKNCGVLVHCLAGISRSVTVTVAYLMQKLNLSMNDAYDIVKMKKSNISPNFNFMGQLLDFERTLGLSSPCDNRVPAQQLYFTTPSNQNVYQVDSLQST
The target in test [6] is Voltage-gated potassium channel subunit beta-2 (Rattus norvegicus) (UniProt P62483). In words: KvBeta enzyme negative modulators, primary screen, biochemical, NADPH fluorescence (AID 622;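 active = fluorescence slope higher than the sample average by over 3 SD, cut at about -0.22 in these data, passing the limit was not always enough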;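 also: slope of raw intensity against log time taken from 70 to 1610 s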). The settings on record: recombinant KvBeta, 4-cyanobenzaldehyde reduction, at 10 µM, stronger effect = higher value.
Sequence of Voltage-gated potassium channel subunit beta-2 (Rattus norvegicus) (P62483 whole entry, looked up): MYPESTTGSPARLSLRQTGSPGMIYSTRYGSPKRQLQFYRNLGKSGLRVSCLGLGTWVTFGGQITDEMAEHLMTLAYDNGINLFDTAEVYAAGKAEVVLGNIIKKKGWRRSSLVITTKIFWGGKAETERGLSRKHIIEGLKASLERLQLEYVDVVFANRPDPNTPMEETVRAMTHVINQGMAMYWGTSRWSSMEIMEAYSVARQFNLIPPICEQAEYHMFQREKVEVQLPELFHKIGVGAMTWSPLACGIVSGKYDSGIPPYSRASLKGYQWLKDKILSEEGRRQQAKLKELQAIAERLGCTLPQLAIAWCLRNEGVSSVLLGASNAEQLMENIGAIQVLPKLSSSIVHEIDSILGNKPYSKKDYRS
For test [7] the target is unchanged. Briefly: KvBeta positive modulators, primary screen, biochemical, NADPH fluorescence (AID 623;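 active = NADPH fluorescence slope more negative than the mean of all samples by about 3 SD, 99.7% confidence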;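 also: fluorescence intensity change per second fitted from 20 to 320 s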). The settings on record: Recombinant KvBeta, NADPH fluorescence decrease slope, 10 min; at 10 µM; stronger effect = lower value.
For test [8], the target named is Alpha-2C adrenergic receptor (Homo sapiens) (UniProt P18825). Briefly: modulators of alpha2C/GIRK thallium flux, primary screen, cell-based, HEK293 alpha2C/GIRK1/2 (AID 624;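 active = fluorescence slope after compound addition differing from the mean of all screened samples at 99.7% confidence, in either direction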;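 also: slope of fluorescence ratio to pre-addition baseline per second over 15 to 24 s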). The conditions noted are these: thallium flux BTC fluorescence, at 10 µM, actives lie on both sides.
Sequence of Alpha-2C adrenergic receptor (Homo sapiens) (P18825 whole entry, looked up): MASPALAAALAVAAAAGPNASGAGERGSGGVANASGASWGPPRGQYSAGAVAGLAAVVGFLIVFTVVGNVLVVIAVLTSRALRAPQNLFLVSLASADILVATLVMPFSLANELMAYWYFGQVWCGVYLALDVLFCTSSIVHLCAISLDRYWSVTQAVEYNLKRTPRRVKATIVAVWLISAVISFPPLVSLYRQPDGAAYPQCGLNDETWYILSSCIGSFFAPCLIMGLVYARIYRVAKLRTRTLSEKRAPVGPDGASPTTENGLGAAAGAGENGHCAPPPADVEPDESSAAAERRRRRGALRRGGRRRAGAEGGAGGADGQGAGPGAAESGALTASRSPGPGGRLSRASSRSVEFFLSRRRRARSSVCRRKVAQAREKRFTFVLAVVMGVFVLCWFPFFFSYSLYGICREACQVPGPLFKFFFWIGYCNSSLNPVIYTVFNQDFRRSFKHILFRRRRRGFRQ
Test [9] can be described thus: inhibitors of larval lipid processing in zebrafish, primary screen, whole organism, PED6 fluorescence, gall bladder and intestine (AID 686;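 active = a full or partial loss of lipid-probe fluorescence in the fish gall bladder, intestine or both, judged by eye; inactive = no fluorescence loss, or compound toxic to the fish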;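 also: larvae 5 to 7 days old with five fish per well; signal comes from phospholipase A2 cleavage of quenched PED6 carried via bile; overnight exposure to compound and PED6 before scoring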). The conditions noted are these: Zebrafish larvae PED6 lipid processing, fluorescence scoring; screened at 20 µM (by protocol).
A short description of test [10]: inhibitors of Chlamydomonas gravitaxis, primary screen, whole organism, Chlamydomonas reinhardtii, WT vs cilia-less mutant, absorbance, 96-well (AID 463189).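 Also: 0% = wild type cc124 cells in DMSO and 100% = ciliumless bld1 mutant cells.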 The settings on record: OD600 absorbance, 2 days, at 10 µM, stronger effect = higher value.
Test [11] in a line: inhibitors of Sendai virus-induced IRF3 signaling, primary screen, TLR/RLR signaling modifier project, cell-based, Sendai virus stimulus, luciferase, 10K MLSCN set (AID 602276;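 active = inhibition at or above 50% at 10 µM; inactive = inhibition below 50%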;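 also: firefly luciferase from ISG56 promoter only with Renilla not read in this screen; 0% = Sendai virus plus DMSO and 100% = medium plus DMSO without virus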). The settings on record: HEK293 RL24 IRF3 luciferase reporter, at 10 µM, stronger effect = higher value. On the technique in general: In a reporter assay the amount or activity of a reporter protein is the signal.

Test [12] is described as follows: inhibitors of poly I:C-induced TLR3 signaling, primary screen, cell-based, poly I:C stimulus, luciferase, 10K MLSCN set (AID 602277;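 active = inhibition of the reporter signal at or above 50%; inactive = inhibition below 50%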). The settings on record: HEK293-TLR3 RL24 IRF3 luciferase reporter, at 10 µM, stronger effect = higher value.
Where [13] appears, read: measured here: cell density z-score.
[14] abbreviates: measured here: nuclear c-Myc green intensity z-score.
Where [15] appears, read: measured here: nuclear pErk red intensity z-score, stronger effect = higher value.

Where “and” joins values, the source holds several entries; their conditions need not be identical. Identical values can stand only once. Calls of active or inactive are those of the source.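 The calls were made as follows, unless noted: active = inhibition at or above 50% relative to wild type and mutant plate controls; inactive = inhibition below 50%.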

Regarding `CC1(C)Cc2c(sc3c2C2=NCCN2C=N3)CO1`, the cell count in test [1] is 624. Moreover, the inhibition in test [1] was -7% (inactive); in test [3], -54.1% (inactive); in test [5], -2.69% (inactive); in [10], 63.1% (active); in test [11], -17.5% (inactive); in test [12], -3.31% (inactive). In addition, the inhibition of aggregation in test [2] is 4.2% (inactive). In addition, the nuclei count was found to be 124% in [2] and 139% in [3]. In addition, the z-score is -0.0476 in test [4] (setting [13]), 0.11 in test [4] (setting [14]) and -0.119 in [4] (setting [15]). Moreover, the fluorescence slope in [6] is -0.328 (inactive). Moreover, in test [7], the NADPH fluorescence slope was -8.5e-06 (inactive). The slope in test [8] was 0.00463 (inactive). For the same compound, the result in test [9] was inactive.
For the compound `C=CCn1cnc2c(c1=O)c1nc3ccccc3nc1n2-c1ccc(C)cc1`, the cell count in [1] came out at 548. The inhibition in test [1] was -5.7% (inactive); in [3], -70.3% (inactive); in test [5], -2.07% (inactive); in [10], 15.4% (inactive); in [11], 15.3% (inactive); in test [12], 10% (inactive). The inhibition of aggregation in [2] was -8.4% (inactive). Moreover, the results for the nuclei count in test [2] and in test [3] were 100% and 132%, respectively. The z-score in [4] (setting [13]) was -0.575; in test [4] (setting [14]) it was -1.45; in test [4] (setting [15]), 1.52. Moreover, the fluorescence slope in test [6] was -0.354 (inactive). For the same compound, the NADPH fluorescence slope in test [7] is -6.7e-05 (inactive). Also, in test [8], the slope was 0.00438 (inactive). In addition, the outcome in [9] was inactive.
Consider `CC1(C)CC(=O)C=C(NCc2ccncc2)C1`, for which the cell count in test [1] is 623. Further, the inhibition was -5.3% (inactive) in test [1]; -98.8% (inactive) in test [3]; 13.9% (inactive) in [5]; -8.68% (inactive) in test [10]; -0.503% (inactive) in test [11]; 44.9% (inactive) in [12]. Also, in test [2], the inhibition of aggregation is -13.1% (inactive). Also, the nuclei count in [2] was 100%; in test [3] it was 122%. In addition, the z-score in [4] (setting [13]) is 1.78; in [4] (setting [14]), -0.484; in [4] (setting [15]), -1.6. Further, the fluorescence slope in test [6] was -0.497 (inactive). In test [7], the NADPH fluorescence slope was -3.5e-05 (inactive). Besides, the slope in [8] is 0.00534 (inactive). Further, the compound was called inactive in [9].
For the compound `COCCc1ccc(OCC(O)CNC(C)C)cc1` (stereo not given), the cell count in [1] was 534. The inhibition in [1] is 1.4% (inactive); in test [3], -71.5% (inactive); in test [5] it was 8% (inactive); in test [10], -6.24% (inactive) and 33.7% (inactive); in test [11] it was 15.3% (inactive); in test [12], 32.2% (inactive). Further, the inhibition of aggregation in [2] is -4.4% (inactive). The nuclei count in test [2] was determined as 85.7%; in test [3] it was 108%. Moreover, the values for the z-score in test [4] (setting [13]), in test [4] (setting [14]) and in [4] (setting [15]) were -1.75, 1.07 and 0.0458, respectively. Moreover, the fluorescence slope in [6] is -0.46 (inactive). Further, the NADPH fluorescence slope in test [7] was -3.7e-05 (inactive). Besides, the slope in [8] was 0.00577 (inactive). For the same compound, in [9], the outcome was inactive.
On to `CNCCCC1c2ccccc2C=Cc2ccccc21`, for which the cell count in [1] was found to be 583. Further, the inhibition is -3.3% (inactive) in test [1]; -90.5% (inactive) in test [3]; -11.9% (inactive) in [5]; 7.66% (inactive) and 11.9% (inactive) in test [10]; 18.5% (inactive) in [11]; 41.3% (inactive) in test [12]. Also, the inhibition of aggregation in [2] is 10.3% (inactive). For the same compound, the figures for the nuclei count in [2] and in test [3] were 79.5% and 120%, respectively. The z-score was 0.8 in test [4] (setting [13]), 0.418 in [4] (setting [14]) and 3.14 in test [4] (setting [15]). Besides, in test [6], the fluorescence slope is -0.496 (inactive). Further, in [7], the NADPH fluorescence slope is -5.9e-05 (inactive). For the same compound, in test [8], the slope was 0.00425 (inactive). The compound was classed as inactive in test [9].
As to `CCCCOc1ccc(C(=O)Nn2cnnc2)cc1`, in [1], the cell count is 491. The inhibition in [1] is -0.8% (inactive); in test [3], -83.6% (inactive); in test [5], -8.27% (inactive); in test [10], 0.154% (inactive); in test [11], 9.75% (inactive); in test [12], 15.4% (inactive). Besides, in test [2], the inhibition of aggregation was 14.2% (inactive). Moreover, the nuclei count was found to be 96.9% in test [2] and 100% in [3]. Moreover, the z-score is -0.477 in test [4] (setting [13]), -1.53 in test [4] (setting [14]) and -0.77 in test [4] (setting [15]). Moreover, the fluorescence slope in test [6] is -0.32 (inactive). Further, the NADPH fluorescence slope in test [7] is -2.1e-05 (inactive). Further, the slope in [8] was 0.00306 (inactive). In addition, in test [9], the compound was called inactive.
As for `Cc1cc(N2CCN(C3CCCC3)CC2)n2c(nc3ccccc32)c1C#N`, the cell count in [1] was 582. Further, the inhibition is -4.5% (inactive) in [1]; 6.5% (inactive) in [3]; 17.8% (inactive) in [5]; -3.52% (inactive) in test [10]; 24.6% (inactive) in test [11]; 39% (inactive) in [12]. Also, in test [2], the inhibition of aggregation is 36.4% (active). Besides, the nuclei count stood at 57.7% in [2] and 110% in test [3]. Also, the results for the z-score in test [4] (setting [13]), in test [4] (setting [14]) and in test [4] (setting [15]) were 1.58, 0.862 and -0.0668, respectively. Further, in test [6], the fluorescence slope is -0.33 (inactive). The NADPH fluorescence slope in [7] is -3.1e-05 (inactive). In [8], the slope is 0.00579 (inactive). Also, the compound was called inactive in test [9].
On to `O=C(CSc1nnc(-c2ccco2)c(-c2ccco2)n1)Nc1ccccc1`, for which, in test [1], the cell count is 582. Moreover, the inhibition in [1] was -9.5% (inactive); in test [3], -30.7% (inactive); in test [5], 1.6e-07% (inactive); in test [10], 17.3% (inactive); in [11], -13.8% (inactive); in [12], 6.55% (inactive). For the same compound, the inhibition of aggregation in test [2] is -9.2% (inactive). Besides, the nuclei count in [2] worked out at 100%; in [3], 123%. For the same compound, the results for the z-score in [4] (setting [13]), in [4] (setting [14]) and in [4] (setting [15]) were 0.318, -1.08 and 1.26, respectively. Also, the fluorescence slope in test [6] is -0.358 (inactive). The NADPH fluorescence slope in test [7] is -1.6e-05 (inactive). In addition, the slope in test [8] was 0.00359 (inactive). In addition, the compound was called inactive in test [9].
`CC(C)C1Cc2c(C#N)c(N)sc(=S)c2CO1` (stereo not given): the cell count in test [1] came out at 487. In addition, the inhibition in test [1] is 4.7% (inactive); in test [3], -98.3% (inactive); in [5], 14% (inactive); in test [10], 27.2% (inactive); in [11], -3.04% (inactive); in test [12], 12.1% (inactive). The inhibition of aggregation in [2] is 2.2% (inactive). Besides, the values for the nuclei count in test [2] and in [3] were 102% and 146%, respectively. The results for the z-score in [4] (setting [13]), in test [4] (setting [14]) and in test [4] (setting [15]) were 1.33, -0.895 and 0.775, respectively. The fluorescence slope in test [6] was -0.291 (inactive). For the same compound, the NADPH fluorescence slope in test [7] is 1.2e-05 (inactive). The slope in [8] is 0.0021 (inactive). Besides, the compound was called inactive in test [9].
Consider `CCCCC[C@H](O)/C=C/[C@H]1C=CC(=O)[C@@H]1C/C=C\CCCC(=O)O`, for which the cell count in test [1] was found to be 543. In addition, the inhibition in test [1] is -11.1% (inactive); in test [3], -33.9% (inactive); in test [5], 7.39% (inactive); in test [10] it was 5.58% (inactive); in [11] it was -2.27% (inactive); in [12], 25% (inactive). In addition, in test [2], the inhibition of aggregation is 16% (inactive). Moreover, the nuclei count in [2] is 84.8%; in test [3] it was 110%. Also, the z-score was 1.78 in [4] (setting [13]), -0.725 in [4] (setting [14]) and -0.854 in [4] (setting [15]). The fluorescence slope in [6] is -0.458 (inactive). In addition, the NADPH fluorescence slope in [7] is -5.4e-05 (inactive). The slope in [8] was 0.00837 (inactive). Moreover, the outcome in [9] was inactive.
